Hits are enriched below; roughly 3.5% of the tested compounds scored in any of these assays.
Anthrax LF prot – inhibitors of Bacillus anthracis lethal factor protease; P15917; hit rate 0.12% among 360,000; inhibition, % at 10 µM; multiplex microsphere protease cleavage assay, LF; further: plate controls were buffer without enzyme for full effect and enzyme alone for no effect
Target sequence (P15917 whole entry, looked up): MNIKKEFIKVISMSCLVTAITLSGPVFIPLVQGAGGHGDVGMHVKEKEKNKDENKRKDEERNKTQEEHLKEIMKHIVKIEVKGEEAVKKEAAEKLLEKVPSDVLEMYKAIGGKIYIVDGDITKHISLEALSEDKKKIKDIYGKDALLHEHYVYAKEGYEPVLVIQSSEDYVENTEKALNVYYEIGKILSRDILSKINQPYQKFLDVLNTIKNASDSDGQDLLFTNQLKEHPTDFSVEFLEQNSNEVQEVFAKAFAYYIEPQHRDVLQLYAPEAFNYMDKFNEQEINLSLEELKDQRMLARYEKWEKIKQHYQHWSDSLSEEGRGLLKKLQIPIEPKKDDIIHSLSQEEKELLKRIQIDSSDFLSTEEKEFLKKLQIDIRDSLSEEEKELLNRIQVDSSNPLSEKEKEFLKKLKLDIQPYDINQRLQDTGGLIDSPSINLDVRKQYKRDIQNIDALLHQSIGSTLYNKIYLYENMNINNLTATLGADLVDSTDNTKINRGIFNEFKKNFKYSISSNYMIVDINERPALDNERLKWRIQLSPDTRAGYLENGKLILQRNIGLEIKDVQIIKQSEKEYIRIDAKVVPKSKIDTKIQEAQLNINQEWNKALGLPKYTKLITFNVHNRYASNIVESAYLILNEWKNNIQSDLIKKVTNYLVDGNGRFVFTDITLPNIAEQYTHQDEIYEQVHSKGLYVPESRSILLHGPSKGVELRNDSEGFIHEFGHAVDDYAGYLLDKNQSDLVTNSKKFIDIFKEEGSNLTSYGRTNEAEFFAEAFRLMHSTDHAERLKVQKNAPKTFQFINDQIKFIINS
Bead autofluor – compound fluorescence in toxin protease inhibitor counterscreen. fluorescence intensity (concentration not given with the values). hit rate 3.1% among 360,000. AID 624483. compound autofluorescence counterscreen, microsphere flow cytometry; hits give high values; in the data active means fluorescence intensity above about 16000; inconclusive means no clear call, values can overlap the other calls
BoNT F protease – BoNT F light chain protease inhibition; Multiplex microsphere protease cleavage assay, flow cytometry; inhibition, % at 10 µM; hit rate 0.22% among 360,000; in the data active means inhibition above about 35%, passing the limit was not always enough; inconclusive means no clear call, values can overlap the other calls; further: plate controls were buffer without enzyme for full effect and enzyme alone for no effect
BoNT A protease – blocks Botulinum neurotoxin A light chain protease; multiplex microsphere protease substrate cleavage, flow cytometry; hit rate 0.17% among 360,000; inhibition, % at 10 µM; AID 588499; further: plate controls were buffer without enzyme for full effect and enzyme alone for no effect
The depositor's hits bear a star. Unless noted, no stated cut-off is given here; in the data, active means inhibition above about 30%; inconclusive means no clear call, values can overlap the other calls; inactive means below that.

For O=c1[nH][nH]c(-c2ccccc2O)c1C(C[N+](=O)[O-])c1ccc(Cl)cc1Cl (stereo not drawn) the results were Anthrax LF prot -6, Bead autofluor 7029, BoNT F protease -16 and BoNT A protease 0.
O=C(COC(=O)CNC(=O)c1ccccc1)NCCCc1ccccc1 was read as Anthrax LF prot 16, Bead autofluor 4116, BoNT F protease -8 and BoNT A protease 0.
Screening CS(=O)(=O)N(CC(=O)N1CCCC1)c1cc(Cl)c(Cl)cc1Cl returned Anthrax LF prot -2, Bead autofluor 22315*, BoNT F protease 2 and BoNT A protease 3.
`Nc1nncn1C(=O)c1c(Cl)cccc1Cl` gave Anthrax LF prot 1, Bead autofluor 17890*, BoNT F protease 3 and BoNT A protease 5.
Screening CCCC(C(=O)Nc1cc(S(=O)(=O)N2CCOCC2)ccc1OC)c1ccccc1 (stereo not drawn) returned Anthrax LF prot 4, Bead autofluor 5078, BoNT F protease 15 and BoNT A protease 2.
For COc1cccc(C(=O)CN2CCC(NC(=O)NC3CCCCC3)CC2)c1 the results were Anthrax LF prot -9, Bead autofluor 13711, BoNT F protease -12 and BoNT A protease -5.
For CCOC(=O)CN1C(=O)CSc2ccccc21 the results were Anthrax LF prot 1, Bead autofluor 24381*, BoNT F protease -6 and BoNT A protease -3.
Screening CC(C)CN(C(=O)COC(=O)Cc1n[nH]c(=O)c2ccccc12)C1CCS(=O)(=O)C1 (stereo not drawn) returned Anthrax LF prot 0, Bead autofluor 21604*, BoNT F protease 1 and BoNT A protease inconclusive.
`Cc1ccc(N(C(C)C(=O)Nc2cccc(N(C)S(C)(=O)=O)c2)S(C)(=O)=O)cc1` (stereo not drawn) gave Anthrax LF prot -1, Bead autofluor 4666, BoNT F protease -14 and BoNT A protease -2.
Screening O=C(NCc1ccccn1)c1ccccc1Cl returned Anthrax LF prot -3, Bead autofluor 23233*, BoNT F protease 0 and BoNT A protease inconclusive.
For O=C1c2ccccc2C(=O)N1c1ccc(S(=O)(=O)N2CCCCC2)cc1 the results were Anthrax LF prot -18, Bead autofluor 3787, BoNT F protease inconclusive and BoNT A protease 1.
C=CCn1cc(C(=O)NCc2ccco2)c(=O)c2cc(S(=O)(=O)N3CCCCCC3)ccc21 was read as Anthrax LF prot -8, Bead autofluor 16902*, BoNT F protease -3 and BoNT A protease -2.
Screening O=C(N/N=C/C=C/c1ccccc1[N+](=O)[O-])c1ccncc1 returned Anthrax LF prot inconclusive, Bead autofluor 3912, BoNT F protease 56* and BoNT A protease -1.
For O=C1[C@@H]2Cc3ccccc3CN2C(=O)N1c1cccc(F)c1 the results were Anthrax LF prot 1, Bead autofluor 8983, BoNT F protease -5 and BoNT A protease 0.
Screening O=c1[nH]n(-c2ccccc2)c(=O)cc1Cl returned Anthrax LF prot 0, Bead autofluor 3278, BoNT F protease -4 and BoNT A protease 0.
CCNc1cc(Cl)nc(SC)n1 was read as Anthrax LF prot 1, Bead autofluor 4648, BoNT F protease 1 and BoNT A protease 0.
`CC(C)Oc1ccc(C(=O)O)cc1` gave Anthrax LF prot 3, Bead autofluor 2922, BoNT F protease -15 and BoNT A protease 0.
For COC(=O)c1cccc(S(=O)(=O)N2CCCC2)c1 the results were Anthrax LF prot -2, Bead autofluor 2380, BoNT F protease 2 and BoNT A protease 0.
Screening COc1cc(C(=O)NCc2cccs2)ccc1OCc1c(C)noc1C returned Anthrax LF prot -3, Bead autofluor 3697, BoNT F protease -2 and BoNT A protease 0.
For CC1=C(C)CC(C(=O)NCCc2ccccc2)C(C(=O)O)C1 (stereo not drawn) the results were Anthrax LF prot 0, Bead autofluor 23755*, BoNT F protease 0 and BoNT A protease 0.
`COC(=O)c1sc2ncccc2c1OCc1ccccc1Cl` gave Anthrax LF prot -7, Bead autofluor 18888*, BoNT F protease 0 and BoNT A protease 2.
For Cn1c(CCNC(=O)c2cccs2)nnc1SCC(=O)N1CCN(c2ccccc2)CC1 the results were Anthrax LF prot 0, Bead autofluor 23569*, BoNT F protease 1 and BoNT A protease inconclusive.
`Cn1nnnc1SCCNCc1ccccc1OCc1ccc(Cl)cc1` gave Anthrax LF prot -1, Bead autofluor 2681, BoNT F protease -15 and BoNT A protease 0.
Screening CSc1nnc(-c2sccc2OCc2ccccc2)n1C returned Anthrax LF prot 0, Bead autofluor 16539*, BoNT F protease -4 and BoNT A protease -1.
Screening Cc1ccc(NC(=O)c2sccc2SCc2cccc(C(F)(F)F)c2)cc1 returned Anthrax LF prot -5, Bead autofluor 22569*, BoNT F protease -12 and BoNT A protease -7.
`Cc1ccc2c(CC(=O)N(C)c3c(N)n(Cc4ccccc4)c(=O)[nH]c3=O)coc2c1` gave Anthrax LF prot -3, Bead autofluor 5518, BoNT F protease 4 and BoNT A protease 1.
Screening CC(=NC(C)C)C1=C(O)C(C)OC1=O (stereo not drawn) returned Anthrax LF prot -1, Bead autofluor 2524, BoNT F protease -8 and BoNT A protease 0.
`COc1cc2nc(N3CCNCC3)nc(N)c2cc1OC` gave Anthrax LF prot -1, Bead autofluor 17344*, BoNT F protease -4 and BoNT A protease -3.
For O=C(CCSc1ccc(Cl)cc1)c1ccco1 the results were Anthrax LF prot -7, Bead autofluor 3014, BoNT F protease -9 and BoNT A protease -5.
For CS(=O)(=O)c1ccc(Cl)c(NC(=O)CSc2nnc3n2CCCCC3)c1 the results were Anthrax LF prot 1, Bead autofluor 3637, BoNT F protease -3 and BoNT A protease 0.
Cc1cc(C)n(CC(=O)N2CCc3ccccc32)c(=O)c1C#N was read as Anthrax LF prot 0, Bead autofluor 3681, BoNT F protease -5 and BoNT A protease -2.
`O=C(COc1ccc(CNC[C@H]2O[C@@H](n3ccc(=O)[nH]c3=O)[C@H](O)[C@@H]2O)cc1)Nc1nccs1` gave Anthrax LF prot -7, Bead autofluor 6538, BoNT F protease -2 and BoNT A protease -1.
CC1=C(C(=O)N2CCCCC2)C2(CCC(C)CC2)OC1=O (stereo not drawn) was read as Anthrax LF prot -3, Bead autofluor 6437, BoNT F protease -5 and BoNT A protease 0.
Screening O=C(N/N=C\c1c(O)ccc2ccccc12)c1cncc(Br)c1 returned Anthrax LF prot 8, Bead autofluor 3289, BoNT F protease 26 and BoNT A protease 42*.
`Cn1c(=O)[nH]c(=O)c2c1nc(CN1CCN(c3cccc(Cl)c3)CC1)n2CCc1ccccc1` gave Anthrax LF prot -2, Bead autofluor 16970*, BoNT F protease -9 and BoNT A protease -2.
Screening Cc1ccc(NS(=O)(=O)c2cccc(C(=O)O)c2)c(C)c1 returned Anthrax LF prot 3, Bead autofluor 7495, BoNT F protease 0 and BoNT A protease 1.
`Cc1ccc(C(=O)Oc2ccc(C(=O)COC(=O)c3cnccn3)cc2)cc1` gave Anthrax LF prot 0, Bead autofluor 16162*, BoNT F protease 2 and BoNT A protease 0.
